According to PubChem BioAssay:
Active and inactive are the calls of the source.

Columns and labels:
[1] = anti-His antibody binders, primary screen, artefact control for SMM control protein annotation, biochemical, small-molecule microarray, 635 nm fluorescence (AID 1128); details: anti-His Alexa647 antibody binding, higher = more signal;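 also: score merges feature fluorescence with signal-to-noise for each printed compound spot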
[2] = system: Human papillomavirus type 1a E7 protein (residues 1-88); test: HPV1a E7 small-molecule binders, primary screen, biochemical, small-molecule microarray, residues 1-88, 635 nm (AID 1129); details: small-molecule microarray binding, fluorescence 635 nm; higher = more signal
[3] = target: Focal adhesion kinase 1 (Homo sapiens) (UniProt Q05397); test: small-molecule microarray binders of FAK, primary screen, biochemical, 635/667 nm fluorescence, BSA, DTT (AID 1130); details: PTK2 binding, 635 nm fluorescence, higher = more signal;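 also: composite of spot emission at 667 nm and signal to noise over triplicate slides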
[4] = system: Fibrinogen (Alexa647-labelled); test: fibrinogen binders on compound microarrays, profiling panel, artefact control for SMM control-protein annotation, biochemical, small-molecule microarray, 635/667 nm fluorescence (AID 1131); details: fibrinogen-A647 binding fluorescence, higher = more signal;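 also: z-score merges 667 nm fluorescence with per-spot signal-to-noise over triplicate slides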
[5] = target: Follistatin (Homo sapiens) (UniProt P19883); test: follistatin binders on small-molecule microarrays, primary screen, biochemical, small-molecule microarray, 635/667 nm fluorescence (AID 1132); details: FST binding, 635 nm fluorescence, higher = more signal
[6] = target: Fibroblast growth factor 2 (Homo sapiens) (UniProt P09038); test: FGF2 binders on small-molecule microarrays, primary screen, biochemical, small-molecule microarray, 635/667 nm fluorescence (AID 1133); details: small-molecule microarray binding, FGF2, fluorescence 635/667; higher = more signal
[7] = mitochondrial membrane potential change in A549 cells, profiling panel, cell-based, JC-1 fluorescence, basal, 24 h, 100 nL (AID 1138); details: higher = more signal;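 also: A549 lung adenocarcinoma cells under basal conditions with no added stimulus; test concentration not given here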
[8] = system: Lefty1; test: Lefty1 binders on small-molecule microarrays, primary screen, biochemical, small-molecule microarray, 635/667 nm fluorescence (AID 1139); details: small-molecule microarray binding, fluorescence 635/667; higher = more signal
[9] = system: wheat germ agglutinin (Triticum aestivum), Alexa647-labelled; test: wheat germ agglutinin binders on compound microarrays, profiling panel, artefact control for SMM control-protein annotation, biochemical, small-molecule microarray, 635/667 nm fluorescence (AID 1140); details: WGA-A647 binding, 635 nm fluorescence, higher = more signal;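 also: score merges 667 nm feature emission with signal to noise over triplicate slides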
[10] = target: Luciferin 4-monooxygenase (Photinus pyralis) (UniProt P08659); test: firefly luciferase enzyme inhibitors, primary screen, biochemical, luminescence, purified enzyme, 2006 set (AID 1141); details: SteadyGlo luminescence, 30 min, higher = more signal, called active from +8 up or from −8 down;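 also: cell-free assay with purified firefly luciferase at 100 ng per well in PBS; test concentration not given here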
Luciferin 4-monooxygenase (Photinus pyralis), sequence (P08659 whole entry, looked up): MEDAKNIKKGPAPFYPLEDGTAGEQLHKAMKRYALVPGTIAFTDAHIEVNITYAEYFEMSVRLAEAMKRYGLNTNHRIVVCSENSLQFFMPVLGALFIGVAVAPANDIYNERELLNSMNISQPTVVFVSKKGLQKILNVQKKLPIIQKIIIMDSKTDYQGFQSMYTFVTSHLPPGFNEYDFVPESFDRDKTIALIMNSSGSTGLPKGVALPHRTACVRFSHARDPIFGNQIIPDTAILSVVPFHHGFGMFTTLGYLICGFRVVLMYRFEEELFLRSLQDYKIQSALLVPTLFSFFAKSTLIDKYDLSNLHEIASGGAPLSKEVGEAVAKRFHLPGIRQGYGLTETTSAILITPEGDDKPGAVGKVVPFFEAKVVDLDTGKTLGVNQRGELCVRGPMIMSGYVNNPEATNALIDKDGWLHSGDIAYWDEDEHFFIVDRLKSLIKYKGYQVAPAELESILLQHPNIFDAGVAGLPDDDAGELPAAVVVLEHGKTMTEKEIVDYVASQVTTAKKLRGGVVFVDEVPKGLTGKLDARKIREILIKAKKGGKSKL

Focal adhesion kinase 1 (Homo sapiens), sequence (Q05397 whole entry, looked up): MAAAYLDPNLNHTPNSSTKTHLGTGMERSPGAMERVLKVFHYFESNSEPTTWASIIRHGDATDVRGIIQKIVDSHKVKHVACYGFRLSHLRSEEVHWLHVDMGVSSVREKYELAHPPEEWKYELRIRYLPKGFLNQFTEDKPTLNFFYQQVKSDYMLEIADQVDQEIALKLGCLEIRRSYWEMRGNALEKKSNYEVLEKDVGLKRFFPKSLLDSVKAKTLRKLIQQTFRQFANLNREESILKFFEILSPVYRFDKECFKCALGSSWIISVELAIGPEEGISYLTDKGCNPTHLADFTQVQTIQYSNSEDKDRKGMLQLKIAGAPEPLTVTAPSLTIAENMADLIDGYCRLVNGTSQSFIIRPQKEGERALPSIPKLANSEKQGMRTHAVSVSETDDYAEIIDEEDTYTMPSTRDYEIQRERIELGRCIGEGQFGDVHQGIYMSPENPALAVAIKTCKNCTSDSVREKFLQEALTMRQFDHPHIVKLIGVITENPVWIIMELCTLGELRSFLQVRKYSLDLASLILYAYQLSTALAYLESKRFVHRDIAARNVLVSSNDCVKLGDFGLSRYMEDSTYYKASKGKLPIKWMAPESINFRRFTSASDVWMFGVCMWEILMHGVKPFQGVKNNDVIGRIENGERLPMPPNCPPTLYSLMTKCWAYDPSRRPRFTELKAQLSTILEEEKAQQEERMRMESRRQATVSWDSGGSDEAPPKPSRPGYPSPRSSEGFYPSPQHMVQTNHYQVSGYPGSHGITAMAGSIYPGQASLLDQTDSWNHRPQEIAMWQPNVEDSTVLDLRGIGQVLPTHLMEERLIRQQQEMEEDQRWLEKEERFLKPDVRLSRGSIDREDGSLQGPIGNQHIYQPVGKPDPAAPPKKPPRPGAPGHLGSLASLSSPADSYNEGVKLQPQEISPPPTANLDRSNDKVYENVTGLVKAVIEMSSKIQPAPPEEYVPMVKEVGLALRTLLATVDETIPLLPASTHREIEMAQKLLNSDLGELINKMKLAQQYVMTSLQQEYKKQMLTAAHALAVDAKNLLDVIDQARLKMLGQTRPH
Fibroblast growth factor 2 (Homo sapiens), sequence (P09038 whole entry, looked up): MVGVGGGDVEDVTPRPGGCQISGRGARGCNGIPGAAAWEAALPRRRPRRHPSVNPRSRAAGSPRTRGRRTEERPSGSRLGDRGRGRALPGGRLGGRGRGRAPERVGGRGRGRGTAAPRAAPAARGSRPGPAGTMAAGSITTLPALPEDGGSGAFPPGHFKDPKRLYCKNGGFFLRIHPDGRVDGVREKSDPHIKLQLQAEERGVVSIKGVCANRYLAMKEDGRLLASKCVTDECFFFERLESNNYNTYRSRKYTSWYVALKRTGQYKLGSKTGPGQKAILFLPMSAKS
Follistatin (Homo sapiens), sequence (P19883 whole entry, looked up): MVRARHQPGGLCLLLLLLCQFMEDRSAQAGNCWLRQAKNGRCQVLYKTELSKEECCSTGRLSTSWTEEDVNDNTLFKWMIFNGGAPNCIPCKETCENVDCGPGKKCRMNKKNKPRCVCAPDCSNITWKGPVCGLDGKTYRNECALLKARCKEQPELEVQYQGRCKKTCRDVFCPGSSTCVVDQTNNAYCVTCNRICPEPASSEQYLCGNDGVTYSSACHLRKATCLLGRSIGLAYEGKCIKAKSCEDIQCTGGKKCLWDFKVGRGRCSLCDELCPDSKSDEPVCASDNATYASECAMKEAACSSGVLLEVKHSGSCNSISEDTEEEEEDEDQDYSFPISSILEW

Compound | composite z-score [1] | composite z-score [2] | composite z-score [3] | composite z-score [4] | composite z-score [5] | composite z-score [6] | z-score [7] | composite z-score [8] | composite z-score [9] | z-score [10]
COCCOC(=O)N1C(=O)[C@@]2(c3cc(C#CCNC(N)=O)ccc31)[C@H](C(=O)N1CCN(c3ncccn3)CC1)[C@H]1C(=O)O[C@H](c3ccccc3)[C@H](c3ccccc3)N1[C@@H]2c1ccc(OCCO)cc1 | 0.549 | 1.12 | -0.171 | 0.931 | 1.12 | 0.674 | -1.25 | 0.465 | 0.723 | -1.47 (inactive)
Cc1ccc(S[C@]2(C(=O)NCCCN(C)C)CC(=O)N(Cc3cc(C(F)(F)F)cc(C(F)(F)F)c3)[C@@H]2c2ccc(CO)cc2)cc1 | -0.237 | -0.817 | 0.145 | -0.603 | -0.802 | -1.33 | 0.134 | -0.493 | 0.0796 | -0.303 (inactive)
COc1ccc([Si](C)(C)[C@@H]2[C@@H](CCO)O[C@]3(C(=O)N(Cc4ccc(N(C=O)c5ccccc5)cc4)c4ccccc43)[C@H]2C)cc1 | 0.297 | 0.34 | 0.0744 | 0.845 | 0.735 | 0.526 | -0.0272 | 0.0434 | 1.06 | 0.0379 (inactive)
COC(=O)C(CC#Cc1ccc2c(c1)[C@]1(C(=O)N2)[C@H](C(=O)Nc2nc3ccccc3s2)[C@H]2C(=O)O[C@H](c3ccccc3)[C@H](c3ccccc3)N2[C@@H]1c1ccccc1OCCO)C(=O)OC | 1.41 | 1.24 | 1.04 | 0.964 | 0.931 | 0.452 | -2.25 | 0.625 | 1.29 | -0.293 (inactive)
CC(C)C(=C=CC[C@H](O)c1ccc(OCCO)cc1)CCO | 1.07 | 1.2 | 0.178 | 0.53 | 1.38 | 1.05 | 0.41 | 1.07 | 0.295 | -0.961 (inactive)
O=C(CS)NCCCCCCNC(=O)[C@@H]1C[C@@H]2C(=O)NCC(=O)N2[C@@H]1c1cccc(OCCO)c1 | 3.13 | 1.23 | 0.69 | -0.993 | 0.998 | 1.4 | 0.609 | -0.408 | -0.56 | -1.02 (inactive)
COC(=O)[C@@]1(Cc2ccc(OC)cc2)[C@H]2c3cc(C(=O)N(C)C)n(Cc4ccc(S(C)(=O)=O)cc4)c3C[C@H]2CN1C(=O)c1ccccc1 | 1.84 | 1.26 | 1.07 | 0.849 | 1.11 | -0.56 | 0.956 | 0.0038 | 1.23 | 1.75 (inactive)
CCS[C@H]1[C@@H](C(=O)O)[C@H](c2ccc(C)cc2)N(S(=O)(=O)c2ccc(C)cc2)[C@@H]1CC | 1.12 | 1.24 | 0.353 | 0.715 | 0.714 | -0.0028 | -0.223 | -0.0097 | 0.652 | 1.16 (inactive)
CO[C@H]1O[C@H](CO)[C@@H](OC(=O)Nc2ccc(C(F)(F)F)cc2)[C@H](OC(=O)Nc2ccc3c(c2)OCO3)[C@@H]1OC(=O)Nc1ccc2c(c1)OCO2 | 2.18 | 1.22 | 1.43 | 0.607 | 1.17 | 0.397 | -0.656 | 0.537 | 0.729 | -17.3 (active)
Cc1ccc([C@@H]2C[C@@H](Sc3ccccc3)[C@H](C(=O)O)CN2S(=O)(=O)c2ccc(C)cc2)cc1 | 1.98 | 1.26 | 0.373 | 0.956 | 0.868 | 0.507 | -1.42 | 0.589 | 1.14 | 1.88 (inactive)
C=C(COC)/C(=C/C[C@@H](OC(=O)c1ccncc1)c1ccc(CO)o1)c1cc(C(=O)OC)ccc1OC | 0.68 | 1.24 | 0.987 | 0.933 | 1.46 | 1.92 | 0.526 | 1.64 | 0.707 | -1.83 (inactive)
CCCCCN1CC=CC23O[C@@H]4/C=C\CCC(C)OC(=O)C4[C@H]2C(=O)N(C(C)CO)[C@@H]3C1=O (stereo not given in full) | -0.361 | -0.575 | -0.521 | -0.925 | 0.274 | -0.556 | 0.157 | 0.696 | -0.721 | -0.078 (inactive)
[N-]=[N+]=NCc1ccccc1[C@@H]1OC(c2ccc(OCCCO)cc2)=N[C@]1(Cc1ccccc1)C(=O)NCC(O)CO (stereo not given in full) | 1.9 | 1.19 | 0.443 | 0.958 | 0.973 | 1.52 | 0.529 | -1.3 | 0.718 | -0.0075 (inactive)
CCCC#C[Si](O[C@H](CC)c1cn(Cc2cccc(Cl)c2)nn1)(C(C)C)C(C)C | 0.849 | 0.87 | -0.442 | 0.684 | 0.357 | 0.54 | -0.264 | 0.467 | 0.686 | -0.786 (inactive)
CC(=O)NCCCC[C@@H]1NC(=O)[C@@H]2C[C@H](C(=O)NCCCCCNC(=O)CS)[C@H](c3cccc(OCCO)c3)N2C1=O | 2 | -0.516 | -0.612 | -1.07 | 1.32 | 0.94 | -0.763 | 1.1 | 0.0847 | -0.125 (inactive)
CCc1cccc(NC(=O)O[C@H]2[C@H](OC(=O)Nc3ccccc3-c3ccccc3)[C@@H](OC(=O)Nc3ccccc3-c3ccccc3)[C@@H](OC)O[C@@H]2CO)c1 | 2.04 | 1.31 | 0.69 | 1.02 | 1.02 | 0.179 | -1.12 | 0.345 | 1.08 | 0.532 (inactive)
CC1CC/C=C\[C@H]2OC34C=CCN(C(C)(C)C)C(=O)[C@H]3N(CCO)C(=O)[C@@H]4C2C(=O)O1 (stereo not given in full) | -0.931 | -0.585 | -0.0131 | -0.671 | -0.352 | -0.845 | -0.315 | -0.991 | 0.119 | 0.864 (inactive)
O=C1N(Cc2ccccc2)c2ccccc2[C@@H]2OC(c3ccc(OCCCO)cc3)=N[C@]12CCS(=O)(=O)c1ccccc1 | 0.218 | 1.2 | 0.564 | 0.92 | 1.15 | 0.311 | -0.311 | 0.0829 | 1.19 | -1.45 (inactive)
COCCOC(=O)N1C(=O)[C@@]2(c3cc(C#CCC(C(=O)OC)C(=O)OC)ccc31)[C@H](c1ccccc1OCCO)N1[C@H](c3ccccc3)[C@H](c3ccccc3)OC(=O)[C@H]1[C@@H]2C(=O)N1CCN(c2ncccn2)CC1 | 0.762 | 1.12 | 0.966 | 0.696 | 1.38 | 1.46 | -0.895 | 1.17 | 0.63 | 0.505 (inactive)
CCCCC(CC)C(O)C1C=CC2C(=O)N(Cc3ccccc3)C(=O)C2N1n1cnnc1 (stereo not given) | 0.544 | 0.541 | 1.57 | 0.107 | 0.539 | -0.504 | -0.423 | 0.0981 | 0.616 | 0.758 (inactive)
Cc1ccc(S[C@]2(C(=O)NC3CC3)CC(=O)N(Cc3ccccc3)[C@@H]2c2ccc(CO)cc2I)cc1 | -0.744 | -0.0095 | -0.557 | -0.394 | -0.868 | -0.131 | 2.49 | -1.86 | -0.567 | -1.42 (inactive)
CO[C@H]1O[C@H](CO)[C@@H](OC(=O)Nc2ccc(Oc3ccccc3)cc2)[C@H](OC(=O)Nc2ccc3c(c2)OCO3)[C@H]1OC(=O)Nc1ccc2c(c1)OCO2 | 1.83 | 1.2 | 1.29 | 0.933 | 1.34 | 0.957 | -0.249 | 1.05 | 1.18 | -6.84 (inactive)
